# Laboratory results: publication PMC7862700, “An all-to-all approach to the identification of sequence-specific readers for epigenetic DNA modifications on cytosine”
# Tests used:
# Assay in all cases: DAPPL (digital affinity profiling via proximity ligation, sequencing); 10 mM Tris-HCl pH 7.5, 50 mM NaCl, 1 mM DTT, 4% glycerol, room temperature, 30 min; GST-TFs on glutathione beads, 16-mer random dsDNA library, 0.1% formaldehyde crosslink after washing; high values mean tight binding
# FEV = biological target: T1, FEV (Homo sapiens, UniProt Q99581 1-238); conditions: protein: recombinant; tags: N-terminal GST; dsDNA, one strand shown
# T1 sequence: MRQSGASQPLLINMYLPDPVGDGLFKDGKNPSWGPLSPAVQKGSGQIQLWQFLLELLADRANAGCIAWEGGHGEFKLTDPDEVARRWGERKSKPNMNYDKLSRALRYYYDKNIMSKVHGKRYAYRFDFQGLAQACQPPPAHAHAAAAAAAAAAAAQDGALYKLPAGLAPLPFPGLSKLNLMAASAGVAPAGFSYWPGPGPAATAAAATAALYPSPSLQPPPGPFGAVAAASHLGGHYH
# Summary of the method: (§1)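 Pools of DNA-barcoded human transcription factors, expressed in yeast as GST fusions on glutathione beads and combined with a tag-only sample, were incubated with 200 nmole of a 16-mer random double-stranded DNA library. Incubation took 30 min at room temperature in Tris/NaCl/DTT/glycerol buffer and was followed by washing, 0.1% formaldehyde crosslinking, proximity ligation (BsaI/T4 ligase, 1 h, 37 °C), PCR amplification and sequencing on an Illumina NextSeq500. Binding signal is the ratio of a hexamer's read frequency for a factor to its frequency for the tag-only sample.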
# ETV5 = ETV5 (Homo sapiens, UniProt P41161 1-510); conditions: protein: recombinant; tags: N-terminal GST; dsDNA, one strand shown
# Summary of the method: as §1
# HSF1 = HSF1 (Homo sapiens, UniProt Q00613 1-529); conditions: protein: recombinant; tags: N-terminal GST; chain copies: 3; dsDNA, one strand shown
# Summary of the method: as §1
# SPIC = biological target: T2, SPIC (Homo sapiens, UniProt Q8N5J4 1-248); conditions: protein: recombinant; tags: N-terminal GST; dsDNA, one strand shown
# T2 sequence: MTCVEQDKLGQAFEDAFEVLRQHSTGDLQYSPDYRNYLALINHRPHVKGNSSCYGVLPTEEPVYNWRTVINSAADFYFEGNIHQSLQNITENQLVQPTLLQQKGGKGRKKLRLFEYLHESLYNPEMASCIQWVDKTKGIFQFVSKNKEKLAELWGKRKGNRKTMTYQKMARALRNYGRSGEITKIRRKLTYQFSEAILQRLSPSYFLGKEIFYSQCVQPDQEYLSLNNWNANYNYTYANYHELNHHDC
# Summary of the method: as §1
# ELF4 = ELF4 (Homo sapiens, UniProt Q99607 1-663); conditions: protein: recombinant; tags: N-terminal GST; dsDNA, one strand shown
# Summary of the method: as §1
# ELK4 = biological target: T3, ELK4 (Homo sapiens, UniProt P28324-2 1-405); conditions: protein: recombinant; tags: N-terminal GST; dsDNA, one strand shown
# T3 sequence: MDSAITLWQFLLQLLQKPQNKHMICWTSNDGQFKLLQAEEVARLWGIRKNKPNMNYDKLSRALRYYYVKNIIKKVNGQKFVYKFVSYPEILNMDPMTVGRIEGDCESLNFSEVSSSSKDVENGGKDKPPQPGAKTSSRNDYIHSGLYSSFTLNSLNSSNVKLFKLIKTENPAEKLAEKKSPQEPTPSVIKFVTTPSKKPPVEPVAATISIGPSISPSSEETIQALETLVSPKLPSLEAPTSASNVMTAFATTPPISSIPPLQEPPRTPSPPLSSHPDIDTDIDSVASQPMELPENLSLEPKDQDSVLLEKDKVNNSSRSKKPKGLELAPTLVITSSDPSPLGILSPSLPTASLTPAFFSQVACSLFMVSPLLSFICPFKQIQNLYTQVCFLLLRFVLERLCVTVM
# Summary of the method: as §1
# ETV2 = biological target: T4, ETV2 (Homo sapiens, UniProt O00321 1-342); conditions: protein: recombinant; tags: N-terminal GST; dsDNA, one strand shown
# T4 sequence: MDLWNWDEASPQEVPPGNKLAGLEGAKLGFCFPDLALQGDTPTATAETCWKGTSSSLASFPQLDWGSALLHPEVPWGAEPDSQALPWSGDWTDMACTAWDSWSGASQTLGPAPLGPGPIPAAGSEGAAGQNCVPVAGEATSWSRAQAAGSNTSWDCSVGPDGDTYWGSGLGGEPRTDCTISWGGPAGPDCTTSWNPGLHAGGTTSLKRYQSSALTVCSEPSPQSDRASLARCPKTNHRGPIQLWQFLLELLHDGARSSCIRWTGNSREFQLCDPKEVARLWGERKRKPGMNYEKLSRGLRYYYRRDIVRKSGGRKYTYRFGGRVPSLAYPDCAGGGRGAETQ
# Summary of the method: as §1
# ELF3 = biological target: T5, ELF3 (Homo sapiens, UniProt P78545 1-371); conditions: protein: recombinant; tags: N-terminal GST; dsDNA, one strand shown
# T5 sequence: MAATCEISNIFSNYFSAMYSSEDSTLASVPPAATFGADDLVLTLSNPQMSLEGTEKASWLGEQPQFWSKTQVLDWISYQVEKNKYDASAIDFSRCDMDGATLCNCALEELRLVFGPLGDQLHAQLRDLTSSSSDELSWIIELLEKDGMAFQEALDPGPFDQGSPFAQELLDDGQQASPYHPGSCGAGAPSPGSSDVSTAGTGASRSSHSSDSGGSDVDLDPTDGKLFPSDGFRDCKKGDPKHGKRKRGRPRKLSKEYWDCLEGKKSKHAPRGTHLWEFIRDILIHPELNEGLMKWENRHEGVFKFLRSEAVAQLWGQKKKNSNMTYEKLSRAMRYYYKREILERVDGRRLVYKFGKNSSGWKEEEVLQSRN
# Summary of the method: as §1
# CRX = CRX (Homo sapiens, UniProt O43186 1-299); conditions: protein: recombinant; tags: N-terminal GST; dsDNA, one strand shown
# Summary of the method: as §1
# ETV1 = ETV1 (Homo sapiens, UniProt P50549 1-477); conditions: protein: recombinant; tags: N-terminal GST; dsDNA, one strand shown
# Summary of the method: as §1
# ERF = biological target: T6, ERF (Homo sapiens, UniProt P50548 1-548); conditions: protein: recombinant; tags: N-terminal GST; dsDNA, one strand shown
# T6 sequence: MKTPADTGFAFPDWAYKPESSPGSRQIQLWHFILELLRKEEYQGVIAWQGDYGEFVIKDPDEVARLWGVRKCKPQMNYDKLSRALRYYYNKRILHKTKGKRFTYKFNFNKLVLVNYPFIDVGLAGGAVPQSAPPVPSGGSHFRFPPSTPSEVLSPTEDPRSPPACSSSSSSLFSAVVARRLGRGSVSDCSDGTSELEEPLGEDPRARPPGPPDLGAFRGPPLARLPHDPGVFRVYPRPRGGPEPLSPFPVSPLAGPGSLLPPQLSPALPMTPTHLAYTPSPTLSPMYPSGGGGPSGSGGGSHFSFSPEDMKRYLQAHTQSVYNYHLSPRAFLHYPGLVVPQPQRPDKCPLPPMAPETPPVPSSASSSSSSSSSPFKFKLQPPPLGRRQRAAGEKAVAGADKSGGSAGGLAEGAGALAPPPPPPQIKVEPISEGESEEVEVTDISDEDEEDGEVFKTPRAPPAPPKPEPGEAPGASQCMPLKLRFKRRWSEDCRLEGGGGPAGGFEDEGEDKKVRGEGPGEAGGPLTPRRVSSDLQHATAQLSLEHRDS
# Summary of the method: as §1
# ETV3L = biological target: T7, ETV3L (Homo sapiens, UniProt Q6ZN32 1-361); conditions: protein: recombinant; tags: N-terminal GST; dsDNA, one strand shown
# T7 sequence: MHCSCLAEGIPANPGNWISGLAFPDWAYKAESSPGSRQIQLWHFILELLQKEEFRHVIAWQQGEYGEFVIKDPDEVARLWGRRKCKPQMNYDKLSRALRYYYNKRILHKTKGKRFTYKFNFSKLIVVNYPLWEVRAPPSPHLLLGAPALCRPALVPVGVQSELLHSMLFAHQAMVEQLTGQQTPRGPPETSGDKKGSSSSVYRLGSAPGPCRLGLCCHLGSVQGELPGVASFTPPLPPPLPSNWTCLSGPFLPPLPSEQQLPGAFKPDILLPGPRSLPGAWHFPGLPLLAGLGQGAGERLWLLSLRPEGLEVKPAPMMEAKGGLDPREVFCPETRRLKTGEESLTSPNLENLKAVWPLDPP
# Summary of the method: as §1
# ETS2 = biological target: T8, ETS2 (Homo sapiens, UniProt P15036 1-469); conditions: protein: recombinant; tags: N-terminal GST; dsDNA, one strand shown
# T8 sequence: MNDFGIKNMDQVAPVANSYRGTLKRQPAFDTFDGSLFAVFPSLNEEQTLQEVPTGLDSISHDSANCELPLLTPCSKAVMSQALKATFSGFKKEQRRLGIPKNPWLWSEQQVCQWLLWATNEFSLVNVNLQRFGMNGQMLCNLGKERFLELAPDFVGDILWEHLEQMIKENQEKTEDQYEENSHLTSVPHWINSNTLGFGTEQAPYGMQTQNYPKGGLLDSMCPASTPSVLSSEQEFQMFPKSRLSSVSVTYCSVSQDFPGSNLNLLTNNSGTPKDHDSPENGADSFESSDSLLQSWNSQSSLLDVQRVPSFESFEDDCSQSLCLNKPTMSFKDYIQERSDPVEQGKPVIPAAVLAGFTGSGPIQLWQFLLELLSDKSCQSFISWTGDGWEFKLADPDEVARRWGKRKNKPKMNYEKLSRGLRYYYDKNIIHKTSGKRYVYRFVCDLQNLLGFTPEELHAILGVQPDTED
# Summary of the method: as §1
# SPDEF = biological target: T9, SPDEF (Homo sapiens, UniProt O95238 1-335); conditions: protein: recombinant; tags: N-terminal GST; dsDNA, one strand shown
# T9 sequence: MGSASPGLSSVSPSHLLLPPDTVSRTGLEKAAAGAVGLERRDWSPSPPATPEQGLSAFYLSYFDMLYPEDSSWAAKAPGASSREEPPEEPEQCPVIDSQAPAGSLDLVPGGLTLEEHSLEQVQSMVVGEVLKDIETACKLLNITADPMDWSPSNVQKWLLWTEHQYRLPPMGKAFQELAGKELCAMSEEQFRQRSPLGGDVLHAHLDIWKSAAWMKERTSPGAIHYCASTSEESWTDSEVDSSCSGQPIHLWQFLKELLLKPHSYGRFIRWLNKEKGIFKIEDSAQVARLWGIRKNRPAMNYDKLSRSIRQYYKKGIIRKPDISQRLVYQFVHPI
# Summary of the method: as §1
# ETV7 = biological target: T10, ETV7 (Homo sapiens, UniProt Q9Y603 1-341); conditions: protein: recombinant; tags: N-terminal GST; dsDNA, one strand shown
# T10 sequence: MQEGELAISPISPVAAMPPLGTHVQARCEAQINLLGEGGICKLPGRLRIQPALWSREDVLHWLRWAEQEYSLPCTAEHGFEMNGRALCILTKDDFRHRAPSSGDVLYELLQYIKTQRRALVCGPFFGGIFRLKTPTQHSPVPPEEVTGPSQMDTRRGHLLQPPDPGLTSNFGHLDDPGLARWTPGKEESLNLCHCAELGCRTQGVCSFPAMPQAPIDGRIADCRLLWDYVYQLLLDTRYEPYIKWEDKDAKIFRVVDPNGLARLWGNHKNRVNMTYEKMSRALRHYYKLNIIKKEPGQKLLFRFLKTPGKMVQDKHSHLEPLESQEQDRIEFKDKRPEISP
# Summary of the method: as §1
# ELF5 = biological target: T11, ELF5 (Homo sapiens, UniProt Q9UKW6-2 1-255); conditions: protein: recombinant; tags: N-terminal GST; dsDNA, one strand shown
# T11 sequence: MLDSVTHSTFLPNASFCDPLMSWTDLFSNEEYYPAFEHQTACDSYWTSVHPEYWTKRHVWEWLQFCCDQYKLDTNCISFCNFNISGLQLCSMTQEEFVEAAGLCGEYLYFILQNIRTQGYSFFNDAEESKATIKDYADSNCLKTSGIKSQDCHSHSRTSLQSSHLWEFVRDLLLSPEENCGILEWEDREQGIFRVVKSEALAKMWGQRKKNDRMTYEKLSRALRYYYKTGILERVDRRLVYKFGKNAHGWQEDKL
# Summary of the method: as §1
# ETV3 = biological target: T12, ETV3 (Homo sapiens, UniProt P41162-2 1-143); conditions: protein: recombinant; tags: N-terminal GST; dsDNA, one strand shown
# T12 sequence: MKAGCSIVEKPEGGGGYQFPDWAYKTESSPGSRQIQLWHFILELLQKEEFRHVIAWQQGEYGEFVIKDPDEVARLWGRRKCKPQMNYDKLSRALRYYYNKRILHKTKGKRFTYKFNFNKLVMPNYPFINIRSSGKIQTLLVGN
# Summary of the method: as §1
# ETV6 = ETV6 (Homo sapiens, UniProt P41212 1-452); conditions: protein: recombinant; tags: N-terminal GST; dsDNA, one strand shown
# Summary of the method: as §1
# Sequence of ETV5 (P41161 whole entry): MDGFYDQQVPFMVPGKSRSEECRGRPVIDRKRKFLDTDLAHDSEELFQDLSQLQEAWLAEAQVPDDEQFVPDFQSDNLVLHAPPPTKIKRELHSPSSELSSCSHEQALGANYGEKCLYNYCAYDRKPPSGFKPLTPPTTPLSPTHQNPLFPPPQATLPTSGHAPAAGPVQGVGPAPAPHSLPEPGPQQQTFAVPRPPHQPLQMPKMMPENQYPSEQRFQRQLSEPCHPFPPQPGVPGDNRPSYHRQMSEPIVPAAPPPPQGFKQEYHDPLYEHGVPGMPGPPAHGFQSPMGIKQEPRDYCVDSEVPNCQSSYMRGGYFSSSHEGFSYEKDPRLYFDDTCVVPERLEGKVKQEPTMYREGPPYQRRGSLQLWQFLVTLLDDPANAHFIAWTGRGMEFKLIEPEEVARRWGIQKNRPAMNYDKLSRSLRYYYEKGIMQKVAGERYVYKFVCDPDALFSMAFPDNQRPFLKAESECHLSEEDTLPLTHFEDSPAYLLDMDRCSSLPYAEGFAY
# Sequence of ETV6 (P41212 whole entry): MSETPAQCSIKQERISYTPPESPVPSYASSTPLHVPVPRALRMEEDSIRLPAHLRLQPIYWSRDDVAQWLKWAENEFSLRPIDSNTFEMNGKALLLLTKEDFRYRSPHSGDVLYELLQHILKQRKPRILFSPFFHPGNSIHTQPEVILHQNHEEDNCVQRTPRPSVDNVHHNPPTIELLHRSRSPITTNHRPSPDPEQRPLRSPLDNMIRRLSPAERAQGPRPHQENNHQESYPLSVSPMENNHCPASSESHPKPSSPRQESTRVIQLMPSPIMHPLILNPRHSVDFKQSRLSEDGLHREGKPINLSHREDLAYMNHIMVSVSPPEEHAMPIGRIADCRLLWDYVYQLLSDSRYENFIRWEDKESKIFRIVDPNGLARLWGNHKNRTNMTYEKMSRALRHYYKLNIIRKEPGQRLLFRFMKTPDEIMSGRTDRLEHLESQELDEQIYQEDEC
# Sequence of HSF1 (Q00613 whole entry): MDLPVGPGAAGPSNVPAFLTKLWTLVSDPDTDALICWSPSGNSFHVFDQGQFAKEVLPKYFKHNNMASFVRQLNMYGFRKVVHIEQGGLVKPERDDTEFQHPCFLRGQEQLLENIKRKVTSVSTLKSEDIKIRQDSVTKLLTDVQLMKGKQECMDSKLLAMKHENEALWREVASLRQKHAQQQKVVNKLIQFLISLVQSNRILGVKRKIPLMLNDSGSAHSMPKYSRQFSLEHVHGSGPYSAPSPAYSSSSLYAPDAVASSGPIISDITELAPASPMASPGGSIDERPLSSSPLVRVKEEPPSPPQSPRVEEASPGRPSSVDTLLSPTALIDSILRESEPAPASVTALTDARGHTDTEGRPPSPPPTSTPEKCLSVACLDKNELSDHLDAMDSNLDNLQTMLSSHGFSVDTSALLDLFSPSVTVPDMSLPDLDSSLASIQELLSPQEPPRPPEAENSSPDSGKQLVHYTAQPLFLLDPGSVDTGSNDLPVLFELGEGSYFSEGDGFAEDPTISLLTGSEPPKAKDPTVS
# Sequence of ELF4 (Q99607 whole entry): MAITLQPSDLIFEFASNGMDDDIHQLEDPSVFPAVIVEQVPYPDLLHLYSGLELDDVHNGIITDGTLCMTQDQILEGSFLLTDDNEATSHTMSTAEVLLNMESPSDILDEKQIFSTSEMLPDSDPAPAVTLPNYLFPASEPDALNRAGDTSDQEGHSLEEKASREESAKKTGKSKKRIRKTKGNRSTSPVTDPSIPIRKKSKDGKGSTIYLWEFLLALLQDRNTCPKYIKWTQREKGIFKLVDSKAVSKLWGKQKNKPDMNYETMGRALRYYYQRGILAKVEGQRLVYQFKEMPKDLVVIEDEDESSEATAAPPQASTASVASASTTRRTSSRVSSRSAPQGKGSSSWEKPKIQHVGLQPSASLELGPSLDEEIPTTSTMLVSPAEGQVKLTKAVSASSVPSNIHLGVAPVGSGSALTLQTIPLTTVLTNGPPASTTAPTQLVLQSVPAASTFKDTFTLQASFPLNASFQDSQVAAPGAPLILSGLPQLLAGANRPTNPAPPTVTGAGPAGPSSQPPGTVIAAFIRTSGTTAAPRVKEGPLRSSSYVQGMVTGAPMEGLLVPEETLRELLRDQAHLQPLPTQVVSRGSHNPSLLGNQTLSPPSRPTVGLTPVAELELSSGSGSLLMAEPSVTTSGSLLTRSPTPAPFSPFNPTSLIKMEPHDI
# Sequence of CRX (O43186 whole entry): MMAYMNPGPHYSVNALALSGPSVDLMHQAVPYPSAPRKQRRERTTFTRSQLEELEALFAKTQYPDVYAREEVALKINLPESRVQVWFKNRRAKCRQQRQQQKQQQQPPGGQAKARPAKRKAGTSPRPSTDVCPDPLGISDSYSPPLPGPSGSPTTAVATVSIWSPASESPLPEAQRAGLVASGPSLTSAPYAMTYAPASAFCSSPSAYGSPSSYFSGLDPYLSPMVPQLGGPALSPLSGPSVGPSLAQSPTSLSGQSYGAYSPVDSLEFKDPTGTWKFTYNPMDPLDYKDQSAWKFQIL
# Sequence of ETV1 (P50549 whole entry): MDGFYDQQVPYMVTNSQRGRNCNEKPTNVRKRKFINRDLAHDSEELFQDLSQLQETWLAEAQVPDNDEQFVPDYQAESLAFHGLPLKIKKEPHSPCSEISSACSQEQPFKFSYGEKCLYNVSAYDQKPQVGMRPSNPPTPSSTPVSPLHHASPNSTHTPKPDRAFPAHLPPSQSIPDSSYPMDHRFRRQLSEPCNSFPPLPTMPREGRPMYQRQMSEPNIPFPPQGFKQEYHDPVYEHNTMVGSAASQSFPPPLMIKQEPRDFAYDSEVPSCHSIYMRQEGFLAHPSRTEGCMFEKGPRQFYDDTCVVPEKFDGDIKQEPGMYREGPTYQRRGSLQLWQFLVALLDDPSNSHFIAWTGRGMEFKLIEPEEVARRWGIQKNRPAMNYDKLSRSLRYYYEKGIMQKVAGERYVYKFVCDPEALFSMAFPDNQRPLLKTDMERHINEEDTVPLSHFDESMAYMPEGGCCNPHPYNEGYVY
sequence,measurement,setting,value
GCTCTC,binding signal,FEV,"1.47 fold enrichment (6-mer frequency, TF over GST control)"
same,binding signal,ETV5,"1.28 fold enrichment (6-mer frequency, TF over GST control)"
same,binding signal,HSF1,"1.42 fold enrichment (6-mer frequency, TF over GST control)"
same,binding signal,SPIC,"1.33 fold enrichment (6-mer frequency, TF over GST control)"
same,binding signal,ELF4,"1.45 fold enrichment (6-mer frequency, TF over GST control)"
same,binding signal,ELK4,"1.56 fold enrichment (6-mer frequency, TF over GST control)"
same,binding signal,ETV2,"1.61 fold enrichment (6-mer frequency, TF over GST control)"
same,binding signal,ELF3,"1.35 fold enrichment (6-mer frequency, TF over GST control)"
same,binding signal,CRX,"1.24 fold enrichment (6-mer frequency, TF over GST control)"
same,binding signal,ETV1,"1.57 fold enrichment (6-mer frequency, TF over GST control)"
same,binding signal,ERF,"1.42 fold enrichment (6-mer frequency, TF over GST control)"
same,binding signal,ETV3L,"1.52 fold enrichment (6-mer frequency, TF over GST control)"
same,binding signal,ETS2,"1.51 fold enrichment (6-mer frequency, TF over GST control)"
same,binding signal,SPDEF,"1.12 fold enrichment (6-mer frequency, TF over GST control)"
same,binding signal,ETV7,"1.25 fold enrichment (6-mer frequency, TF over GST control)"
same,binding signal,ELF5,"1.2 fold enrichment (6-mer frequency, TF over GST control)"
same,binding signal,ETV3,"1.48 fold enrichment (6-mer frequency, TF over GST control)"
same,binding signal,ETV6,"1.43 fold enrichment (6-mer frequency, TF over GST control)"
